Results on 60 sequences are retold here after the supplement of paper PMC10338343.

Experiment [1] has as its system MILI (PIWIL2) piRISC loaded with piRNA #1 (26 nt). As to the kind of experiment: pre-steady-state target cleavage rate (min^-1); guide: piRNA #1 5'p-UGAGGUAGUAGGUUGUAUAGUAUCCA; higher = faster piRNA-guided slicing of the target. Conditions: auxiliary factor: 500 nM mouse GTSF1. An outline of the steps:
(§1)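 A transcribed, DNA-blocked target RNA library (0.1 nM) and 1 nM active affinity-purified piRISC bearing one synthetic guide were incubated in HEPES–potassium acetate buffer at 33 °C for 0–8 or 0–960 min, either with or without 500 nM GTSF1 partner protein. Uncleaved targets were sequenced, normalised to depth and to weakly complementary targets, and pooled over three trials, with k3 capped at 0.0001 min^-1. The pre-steady-state cleavage rate was derived with a burst-and-steady-state fit.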

Experiment [2] has as its system EfPiwi piRISC loaded with piRNA #1 (26 nt). Nature of the experiment: pre-steady-state target cleavage rate (min^-1); auxiliary factor: 500 nM Ephydatia muelleri Gtsf1; guide: piRNA #1 5'p-UGAGGUAGUAGGUUGUAUAGUAUCCA; MIWI and MILI are mouse PIWI proteins and EfPiwi is from a freshwater sponge; tags in brackets are library labels; higher = faster piRNA-guided slicing of the target. The method, boiled down:
as §1

± gives the standard deviation.

For the sequence GGAGUGGUUACUUUACAACCUACUACCUCA, the “pre-steady-state target cleavage rate” value in experiment [1] was 0.162 ± 0.0089; in experiment [2], 0.00342 ± 0.0031.
Taken in the same sequence, the figures for GGAGACCAUACUAUACUACCUACUUCCUCA were 0.0579 ± 0.011 and 0.00301 ± 0.0023.
In the same order, the values of GGAGAGGAUUGAAUACAACCUACUACCUCA are 0.0664 ± 0.0088 and 0.00721 ± 0.0044.
GGAGAGGAUACUAUACAACCUACUACCUUCA: the “pre-steady-state target cleavage rate” value in experiment [1] came out at 0.178 ± 0.016; in experiment [2] it was 0.104 ± 0.039.
Taken in the same sequence, the figures for GGAGACCUUACUAUACAGCCUACUACCUCA were 0.116 ± 0.012 and 0.068 ± 0.028.
With GGAGACGAUACUAUACAACGUACUUCCUCA, the “pre-steady-state target cleavage rate” value is 0.0234 ± 0.0059 in experiment [1] and 0.00359 ± 0.0013 in experiment [2].
GGAGACGAUACUAUAGAACCUACUACCUGA: the “pre-steady-state target cleavage rate” value was 0.0908 ± 0.021 in experiment [1] and 0.00292 ± 0.0011 in experiment [2].
Taken in the same sequence, the figures for GGAGACCUUACUAUACAACCUACAACCUCA were 0.126 ± 0.016 and 0.00341 ± 0.0024.
Regarding GGAGACCUAUCUAUACAUCCUAGUACCUCA, the entries for the “pre-steady-state target cleavage rate” value in experiment [1] and in experiment [2] were 0.0489 ± 0.012 and 0.00398 ± 0.0038, respectively.
Taken in the same sequence, the figures for GGAGUGGAUACUAUACUUCCUACUACCUCA were 0.202 ± 0.013 and 0.0195 ± 0.01.
In the same order, the values of GGAGACCUAUGAAUACAACCUACUACCUUA are 0.00551 ± 0.0022 and 0.00423 ± 0.0038.
In the same order, the values of GGAGACCUAUCUAUACAACCUACUACCGCA are 0.174 ± 0.021 and 0.0051 ± 0.0049.
As to GGAGACCAUACUAUUCAACCUACUACCUGA, the “pre-steady-state target cleavage rate” value was 0.114 ± 0.018 in experiment [1] and 0.00313 ± 0.0026 in experiment [2].
In the same order, the values of GGAGACGAUACUAUACAACCUACUACCGCA are 0.161 ± 0.021 and 0.00926 ± 0.0033.
With GGAGAGGAUACUUUUCAACCUACUACCUCA, the “pre-steady-state target cleavage rate” value in experiment [1] came to 0.145 ± 0.011; in experiment [2], 0.00409 ± 0.004.
Take GGAGAGCGAUACUAUACAACCUACUACCUCA: the entries for the “pre-steady-state target cleavage rate” value in experiment [1] and in experiment [2] were 0.249 ± 0.02 and 0.0132 ± 0.006, respectively.
Taken in the same sequence, the figures for GGAGACGAUUACUAUACAACCUACUACCUCA were 0.147 ± 0.0094 and 0.0159 ± 0.0066.
In the same order, the values of GGAGAGCAUACUAUACUACCUACUACCUCA are 0.195 ± 0.016 and 0.00584 ± 0.0027.
On to “GGAGUGGAUACUAUACAACCUACUACCUCC [g2:g26:cont:t1C]”, for which the figures for the “pre-steady-state target cleavage rate” value in experiment [1] and in experiment [2] were 0.188 ± 0.0099 and 0.105 ± 0.037, respectively.
Taken in the same sequence, the figures for GGAGACGAUAGUAUACAACCUAGUACCUCA were 0.0719 ± 0.011 and 0.00201 ± 0.0013.
In the same order, the values of GGAGACCUAUGUAAUACAACCUACUACCUCA are 0.0179 ± 0.0049 and 0.00412 ± 0.0028.
In the same order, the values of GGAGACCUUACUAUACCACCUACUACCUCA are 0.109 ± 0.014 and 0.006 ± 0.003.
GGAGUGGUAUACUAUACAACCUACUACCUCA: the “pre-steady-state target cleavage rate” value in experiment [1] was 0.166 ± 0.011; in experiment [2], 0.0155 ± 0.0067.
Taken in the same sequence, the figures for GGAGAGGAUACUAUUCAACCUACUUCCUCA were 0.0111 ± 0.0046 and 0.00313 ± 0.0024.
Take GGAGUGGAUACUAUACGACCUACUACCUCA: the results for the “pre-steady-state target cleavage rate” value in experiment [1] and in experiment [2] were 0.135 ± 0.0095 and 0.0922 ± 0.036, respectively.
In the same order, the values of GGAGUGGAUACUAUGCAACCUACUACCUCA are 0.192 ± 0.009 and 0.09 ± 0.035.
In the same order, the values of GGAGACCAUACUAUAUCAACCUACUACCUCA are 0.0898 ± 0.011 and 0.0136 ± 0.0068.
Consider GGAGACCAUACAAAACAACCUACUACCUCA, for which the figures for the “pre-steady-state target cleavage rate” value in experiment [1] and in experiment [2] were 0.0496 ± 0.014 and 0.00423 ± 0.0037, respectively.
For GGAGAGGAUACUAUACAACCUACUACACUCA, the “pre-steady-state target cleavage rate” value in experiment [1] is 0.136 ± 0.019; in experiment [2] it was 0.00522 ± 0.0018.
In the same order, the values of GGAGUGGAUACUAUACAACCUACUACCUA are 0.103 ± 0.014 and 0.249 ± 0.092.
Taken in the same sequence, the figures for GGAGACGAAACUAUACAACCUACUUCCUCA were 0.0627 ± 0.022 and 0.00318 ± 0.0023.
Taken in the same sequence, the figures for GGAGUGGUUACUAUACAACCUACAACCUCA were 0.0861 ± 0.0095 and 0.00227 ± 0.0015.
GGAGUGGAUACUAAACAAGCUACUACCUCA: the “pre-steady-state target cleavage rate” value stood at 0.211 ± 0.013 in experiment [1] and 0.00401 ± 0.0019 in experiment [2].
With GGAGAGGAUUCUAUACAACCUACUACCUCA, the figures for the “pre-steady-state target cleavage rate” value in experiment [1] and in experiment [2] were 0.179 ± 0.011 and 0.0066 ± 0.0039, respectively.
In the same order, the values of GGAGUGGUUACUAUACAACCUACUACGUCA are 0.0604 ± 0.011 and 0.00307 ± 0.0016.
For the sequence GGAGAGGAUACUAUACCACCUACUACCUCA, the “pre-steady-state target cleavage rate” value in experiment [1] was determined as 0.212 ± 0.019; in experiment [2], 0.00648 ± 0.003.
As to GGAGAGGAUACUAUAGAUCCUACUACCUCA, the “pre-steady-state target cleavage rate” value in experiment [1] came to 0.242 ± 0.024; in experiment [2], 0.00654 ± 0.0034.
Regarding GGAGACCAUACUAUACAACCUAAUACCUCA, the “pre-steady-state target cleavage rate” value was 0.117 ± 0.018 in experiment [1] and 0.00857 ± 0.0039 in experiment [2].
For the sequence GGAGAGGAUACUAUACAACCUACUUGCUCA, the “pre-steady-state target cleavage rate” value was 0.00476 ± 0.0029 in experiment [1] and 0.00478 ± 0.0023 in experiment [2].
As for GGAGACGAGUACUAUACAACCUACUACCUCA, the “pre-steady-state target cleavage rate” value amounted to 0.176 ± 0.014 in experiment [1] and 0.0147 ± 0.0053 in experiment [2].
Taken in the same sequence, the figures for GGAGACCUAACUAUACACCCUACUACCUCA were 0.0388 ± 0.013 and 0.00682 ± 0.0033.
Regarding GGAGACCUAUCUAUACAACCUACUACUUCA, the figures for the “pre-steady-state target cleavage rate” value in experiment [1] and in experiment [2] were 0.0866 ± 0.0097 and 0.0119 ± 0.0067, respectively.
Taken in the same sequence, the figures for GGAGCGGAUACUAUACAACCUACUACCUCA were 0.203 ± 0.013 and 0.141 ± 0.048.
Taken in the same sequence, the figures for GGAGACGAUACUAUACAACCUACUAUCCUCA were 0.193 ± 0.024 and 0.0049 ± 0.0014.
In the same order, the values of GGAGACGAUACUAAACUACCUACUACCUCA are 0.24 ± 0.018 and 0.00228 ± 0.0021.
Consider GGAGAGGAUACUAUACAACCUACUUCCUCA, for which the “pre-steady-state target cleavage rate” value in experiment [1] was found to be 0.0124 ± 0.0047; in experiment [2], 0.00514 ± 0.0026.
In the same order, the values of GGAGACGAUACUAUACAAGCUACUACCACA are 0.311 ± 0.016 and 0.00387 ± 0.0017.
In the same order, the values of GGAGACCUAUGCAUACAACCUACUACCUCA are 0.0358 ± 0.0081 and 0.0042 ± 0.0037.
In the same order, the values of GGAGAGGAUACUAUACUUCCUACUACCUCA are 0.19 ± 0.015 and 0.00555 ± 0.0051.
As to “GGAGACCUAUGAAUACAACCUACUACCUCU [g2:g18:cont:t1U]”, the “pre-steady-state target cleavage rate” value in experiment [1] was found to be 0.0139 ± 0.0044; in experiment [2] it was 0.688 ± 0.25.
Taken in the same sequence, the figures for GGAGACGAGACUAUACAACCUACUACCUCA were 0.214 ± 0.034 and 0.0942 ± 0.032.
Take “GGAGAGGAUACUAUACAACCUACUACCUCA [g2:g25:cont:t1A]”: the “pre-steady-state target cleavage rate” value in experiment [1] was 0.206 ± 0.017; in experiment [2], 0.0912 ± 0.033.
Taken in the same sequence, the figures for GGAGAGGAUACUAUACAUCCUACUACCACA were 0.0843 ± 0.016 and 0.00374 ± 0.0014.
In the same order, the values of GGAGACGAAACUAUACAACCUACUAGCUCA are 0.083 ± 0.025 and 0.00368 ± 0.0023.
GGAGACCUUACUAUACAACCUACUACCCUCA: the “pre-steady-state target cleavage rate” value in experiment [1] was found to be 0.17 ± 0.019; in experiment [2], 0.00416 ± 0.0023.
Take GGAGUCGAUACUAUACAACCUACUACGUCA: the “pre-steady-state target cleavage rate” value turned out to be 0.0797 ± 0.0078 in experiment [1] and 0.00643 ± 0.0028 in experiment [2].
On to GGAGUGGUUACUAUACAACCAACUACCUCA, for which the “pre-steady-state target cleavage rate” value in experiment [1] was found to be 0.00796 ± 0.0019; in experiment [2], 0.0036 ± 0.0014.
Taken in the same sequence, the figures for GGAGACGAUACUAUUCAACCUACUUCCUCA were 0.0306 ± 0.0097 and 0.00413 ± 0.0031.
Regarding GGAGACCAAACUAUACAACCUACAACCUCA, the results for the “pre-steady-state target cleavage rate” value in experiment [1] and in experiment [2] were 0.12 ± 0.035 and 0.008 ± 0.0041, respectively.
Taken in the same sequence, the figures for GGAGUGGAUACUAUACAAGCUACUACGUCA were 0.0651 ± 0.013 and 0.00405 ± 0.0015.
